Screening data: PubChem BioAssay, several laboratories
Compounds with a hit are over-represented: about 1.4% of the library has one in this group of screens.
Cdc25B inh = inhibitors of Cdc25B phosphatase catalytic domain, primary screen, biochemical, OMFP fluorescence. M-phase inducer phosphatase 2 (Homo sapiens), P30305. inhibition, %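 (compounds tested at 10 µM final in the well)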. recombinant Cdc25B, OMFP fluorescence Ex485/Em525. hit rate 0.1% among 65,000; in the data active = inhibition above about 50%
HePTP inhibitor = inhibitors of human HePTP phosphatase, primary screen, biochemical, absorbance, leukemia target | Tyrosine-protein phosphatase non-receptor type 7 (Homo sapiens), P35236 | recombinant HePTP phosphatase activity, OD absorbance | inhibition, % at 20 µM | hit rate 0.64% among 110,000 | AID 521, 2006; in the data active = inhibition above about 50%; inconclusive = no clear call, values can overlap the other calls
Target sequence (P35236 whole entry, looked up): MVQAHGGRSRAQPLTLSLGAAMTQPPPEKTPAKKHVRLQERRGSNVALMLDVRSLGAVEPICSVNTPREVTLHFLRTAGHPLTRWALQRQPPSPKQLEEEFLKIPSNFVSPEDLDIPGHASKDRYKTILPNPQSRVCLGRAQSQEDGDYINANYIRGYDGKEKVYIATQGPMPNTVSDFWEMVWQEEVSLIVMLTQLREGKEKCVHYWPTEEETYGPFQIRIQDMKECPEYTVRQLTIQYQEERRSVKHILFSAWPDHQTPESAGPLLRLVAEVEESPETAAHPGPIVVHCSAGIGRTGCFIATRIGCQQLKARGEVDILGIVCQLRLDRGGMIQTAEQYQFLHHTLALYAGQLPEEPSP
MKP-1 inh = MKP-1 phosphatase inhibitors, primary screen, biochemical, in vitro. Dual specificity protein phosphatase 1 (Homo sapiens), P28562. recombinant MKP-1, OMFP hydrolysis fluorescence. inhibition, %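 (compounds tested at a single concentration somewhere between 10 and 100 µM)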. hit rate 0.15% among 65,000. AID 374, 2006;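 active = inhibition above about 50%, limit read from the data; inconclusive = inhibition over screen mean plus 3 SD, below that limit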
PLAP act = PLAP enzyme activators, biochemical, luminescence, HTS | Alkaline phosphatase, placental type (Homo sapiens), P05187 | purified PLAP enzyme, luminescent substrate read-out; hits give high values | activation fold at 20 µM | hit rate 1.2% among 96,000; in the data active = activation fold above about 2
BAP1 inh = inhibitors of BAP1 deubiquitinase, primary screen, biochemical, Ub-AMC fluorescence, kinetic | AID 436, 2006 | Ubiquitin carboxyl-terminal hydrolase BAP1 (Homo sapiens), Q92560 | hit rate 0.48% among 72,000 | calls only at 20 µM | recombinant BAP1, Ub-AMC hydrolysis fluorescence kinetic; hits give low values;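 active = activity remaining at or below 50% of control, provided the compound also passes the data quality filters; inactive = the rest, including low values that fail the filters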
BAP1 inh confirm = BAP1 deubiquitinase inhibitors, hit retest, confirmation, orthogonal assay, biochemical, Ub-ethyl ester substrate, HPLC readout; shares compounds with BAP1 inh; % of control activity, % at 20 µM; hit rate 8% among 310; purified BAP1, Ub-ethyl ester hydrolysis; hits give low values;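 active = percent of control activity at or below 60%; inconclusive = HPLC trace unusable from injection failure or solvent front hiding peaks; inactive = the rest, plus ubiquitin peak ratio over a set limit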
Each line names hits and unclear results; the compound was inactive in the other large screens (follow-up assays come after a bar, where shown).

COc1ccc(CCNC(=O)c2ccc(N(Cc3ccc(Cl)cc3)S(C)(=O)=O)cc2)cc1OC	none (no result: Cdc25B inh, MKP-1 inh, PLAP act, BAP1 inh)
CCCCOc1ccccc1NC(=O)Cn1c(-c2nonc2N)nc2ccccc21	BAP1 inh active | BAP1 inh confirm inactive
COc1ccc2[nH]c(=O)c(CN(C(=O)c3ccco3)C3CCCCC3)cc2c1	none (no result: Cdc25B inh, MKP-1 inh, BAP1 inh)
N#Cc1c(NC(=O)CCN2C(=O)c3ccccc3C2=O)oc(-c2ccccc2)c1-c1ccccc1	BAP1 inh active | BAP1 inh confirm 49.6
Cc1ccc([N+](=O)[O-])cc1N1C(=O)C=CC1=O	none (no result: Cdc25B inh, MKP-1 inh, PLAP act, BAP1 inh)
O=C(Nc1nc2ccccc2s1)c1ccc(S(=O)(=O)N2CCCCC2)cc1	none (no result: Cdc25B inh, MKP-1 inh, PLAP act, BAP1 inh)
CCOc1ccc2nc(NC(=O)CN3CCC(n4nnc5cc(F)ccc54)CC3)sc2c1	BAP1 inh active | BAP1 inh confirm inactive
CCOC(=O)N1CCC(NC(=O)C2CCCN(C(=O)N3CCOc4ccccc43)C2)CC1 (stereo unspecified)	none
O=C(NCc1ccc(F)cc1)c1cc2n(n1)C(C(F)(F)F)CC(c1ccc(Cl)cc1)N2 (stereo unspecified)	none (no result: Cdc25B inh, HePTP inhibitor, MKP-1 inh, PLAP act)
Cc1ccc(C)c(N(CC(=O)NC2CCCC2)C(=O)CCCC(=O)Nc2ccccn2)c1	none
COc1cccc(NC(=S)NC(NC(=O)Cc2ccccc2)C(Cl)(Cl)Cl)c1 (stereo unspecified)	none (no result: Cdc25B inh, MKP-1 inh, PLAP act, BAP1 inh)
CCCc1ccc(Oc2c(-c3ccc(O)c(C)c3O)n[nH]c2C)cc1	BAP1 inh active | BAP1 inh confirm inactive
COc1ccc(CNS(=O)(=O)c2ccc(S(=O)(=O)N3CCCCC3)cc2)cc1	BAP1 inh active | BAP1 inh confirm inconclusive
CCn1c(=O)c2cc(C(=O)N3CCOCC3)sc2c2ccccc21	BAP1 inh active | BAP1 inh confirm inactive
c1ccc(CN2CCN(C3=Nc4cccc5cccc3c45)CC2)cc1	none (no result: Cdc25B inh, HePTP inhibitor, MKP-1 inh, BAP1 inh)
CN(C)c1ccc(-c2nn3c(-c4ccc(Cl)cc4Cl)nnc3s2)cc1	BAP1 inh active (no result: HePTP inhibitor) | BAP1 inh confirm inactive
CCOC(=O)C1Cn2c(nc3c(c2=O)C2(CCCC2)Cc2ccccc2-3)S1 (stereo unspecified)	BAP1 inh active | BAP1 inh confirm inactive
Cc1ccc(-c2nc3cccnc3o2)cc1NC(=O)COc1ccc(Cl)cc1C	BAP1 inh active | BAP1 inh confirm inactive
O=C(c1ccco1)[C@@H]1[C@@H]2C(=O)N(c3ccc(F)cc3)C(=O)[C@@H]2C2c3ccccc3C=CN21 (stereo partly specified)	none
CCOC(=O)N1CCC(NC(=O)c2ccc3c(c2)sc2nc(-c4ccccc4)cn23)CC1	MKP-1 inh inconclusive, BAP1 inh active | BAP1 inh confirm inactive
C=CCn1c(-c2cc(OC)c(OC)c(OC)c2)n[nH]c1=S	BAP1 inh active | BAP1 inh confirm inactive
O=C(NCc1ccccn1)Nc1ccc2c(c1)OCO2	BAP1 inh active | BAP1 inh confirm inactive
Cc1cc(C)n(-c2ccc(C(=O)OCC(=O)c3ccc(Br)s3)cc2)n1	BAP1 inh active | BAP1 inh confirm inactive
O=C(Nc1nc(-c2ccc(F)cc2)cs1)c1ccc([N+](=O)[O-])cc1Cl	none (no result: Cdc25B inh, MKP-1 inh, PLAP act, BAP1 inh)
C=CCN1C(=O)/C(=C/c2ccc(C)cc2)C(=O)NC1=S	none (no result: Cdc25B inh, MKP-1 inh, PLAP act, BAP1 inh)
CCCCCCn1c(-c2ccco2)nc2oc3cc(OC)ccc3c(=O)c2c1=O	BAP1 inh active | BAP1 inh confirm inactive
